Results filed as inconclusive are left out. Calls of active or inactive are those of the source. How the source made its calls, unless noted: active means hit-call score of the fitted dose curve at least 0.9, where 1 is the maximum; inactive means score below 0.9.
Tests used:
[1] = target: Nuclear respiratory factor 1 (Homo sapiens) (UniProt Q16656); test: ATG_NRF1_CIS: Attagene CIS-FACTORIAL HepG2 Assay for human Nuclear Respiratory Factor 1 (NRF1) Orphan Gene (AID 2282987); conditions: HepG2 NRF1 cis-element reporter, Attagene multiplex; actives raise or lower the signal
Chain of Nuclear respiratory factor 1 (Homo sapiens) (Q16656 whole entry, looked up): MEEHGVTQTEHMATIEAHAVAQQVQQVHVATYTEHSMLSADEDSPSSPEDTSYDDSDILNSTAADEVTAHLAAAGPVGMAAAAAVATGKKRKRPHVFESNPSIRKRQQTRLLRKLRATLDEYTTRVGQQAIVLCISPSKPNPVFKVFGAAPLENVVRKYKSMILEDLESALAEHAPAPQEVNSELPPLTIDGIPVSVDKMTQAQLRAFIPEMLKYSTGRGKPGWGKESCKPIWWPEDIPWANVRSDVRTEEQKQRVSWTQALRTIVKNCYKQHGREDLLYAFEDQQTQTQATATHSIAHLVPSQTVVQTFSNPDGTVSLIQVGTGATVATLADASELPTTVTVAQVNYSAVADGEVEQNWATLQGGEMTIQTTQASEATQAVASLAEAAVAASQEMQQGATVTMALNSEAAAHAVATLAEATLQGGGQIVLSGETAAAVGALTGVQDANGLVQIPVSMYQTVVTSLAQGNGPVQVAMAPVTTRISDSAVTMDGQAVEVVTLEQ
In short: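 Human hepatoma HepG2 cells carrying transfected promoter-regulated reporter units were incubated with test chemicals for 24 h. Reporter transcripts were measured by RT-PCR plus capillary electrophoresis, and endpoints derived by bidirectional fitting with DMSO as baseline.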

[2] = ATG_NFI_CIS: Attagene CIS-FACTORIAL HepG2 Assay for human Nuclear Factor I (NFI) (AID 2282989); conditions: HepG2 cis-regulatory reporter, NFI response element transcription; actives raise or lower the signal
In short: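 Endogenous TF activity in HepG2 cells transiently transfected with cis-element-driven multiplexed reporter units, read 24 h after dosing. Reporter mRNA quantified by RT-PCR, 6-FAM labelling, HpaI digestion and capillary electrophoresis; bidirectional fit versus DMSO.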

[3] = target: Myc proto-oncogene protein (Homo sapiens) (UniProt P01106); test: ATG_Myc_CIS: Attagene CIS-FACTORIAL HepG2 Assay for human Myelocytomatosis (Myc) Proto-Oncogene Transcription Factor (AID 2282990); conditions: HepG2, Attagene cis-reporter transcription factor activity; actives raise or lower the signal
Chain of Myc proto-oncogene protein (Homo sapiens) (P01106 whole entry, looked up): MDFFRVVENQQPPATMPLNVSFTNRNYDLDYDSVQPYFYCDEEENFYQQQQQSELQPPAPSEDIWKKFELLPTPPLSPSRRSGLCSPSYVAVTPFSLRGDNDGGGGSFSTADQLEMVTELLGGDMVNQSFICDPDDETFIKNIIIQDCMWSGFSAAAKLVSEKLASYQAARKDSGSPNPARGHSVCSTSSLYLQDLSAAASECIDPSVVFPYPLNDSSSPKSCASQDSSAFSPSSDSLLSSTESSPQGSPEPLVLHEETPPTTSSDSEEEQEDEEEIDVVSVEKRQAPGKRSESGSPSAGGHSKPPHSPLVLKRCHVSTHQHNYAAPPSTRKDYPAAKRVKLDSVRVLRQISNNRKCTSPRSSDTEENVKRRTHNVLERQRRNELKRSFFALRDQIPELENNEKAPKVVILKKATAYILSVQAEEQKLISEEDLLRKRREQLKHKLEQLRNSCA
In short: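 Multiplexed cis-reporter transcription in HepG2 cells after 24 h chemical treatment. Reporter mRNA measured by RT-PCR and capillary electrophoresis fluorescence; activity fitted bidirectionally against DMSO control.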

[4] = ATG_NF_kB_CIS: Attagene CIS-FACTORIAL HepG2 Assay for human Nuclear Factor Kappa B (NF-kB) (AID 2282991); conditions: HepG2 Attagene cis-factorial NF-kB reporter mRNA; actives raise or lower the signal
In short: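 Multiplexed cis-reporter assay in transiently transfected HepG2. 24 h treatment; RNA isolated, RT-PCR, labelled fragments resolved by CE. DMSO baseline.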

[5] = ATG_NRF2_ARE_CIS: Attagene CIS-FACTORIAL HepG2 Assay for human Nuclear Factor Erythroid 2 Related Factor 2 (NFR2) response to Antioxidant Response Elements (ARE) (AID 2282992); conditions: HepG2 Attagene ARE/NRF2 reporter, transcription factor activity; actives raise or lower the signal
In short: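 Transient MRTU transfection of HepG2; 24 h compound exposure; TriZol RNA, RT with oligo(dT), PCR, 6-FAM primer extension, HpaI cut, CE. Bidirectional fit vs DMSO.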

[6] = ATG_Oct_MLP_CIS: Attagene CIS-FACTORIAL HepG2 Assay for human Octamer-Binding Transcription Factor (Oct) (AID 2282993); conditions: HepG2 Attagene cis-factorial Oct reporter, mRNA; actives raise or lower the signal
In short: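 HepG2 cells transiently transfected with cis-element-driven reporter transcription units (endogenous TF activity); 24 h compound exposure. Reporter mRNA quantified by RT-PCR, 6-FAM labelling, HpaI digestion and capillary electrophoresis; bidirectional fit versus DMSO baseline.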

[7] = target: Cellular tumor antigen p53 (Homo sapiens) (UniProt P04637); test: ATG_p53_CIS: Attagene CIS-FACTORIAL HepG2 Assay for human p53 Transcription Factor (AID 2282994); conditions: HepG2 p53 cis-element reporter, Attagene mRNA; actives raise or lower the signal
Chain of Cellular tumor antigen p53 (Homo sapiens) (P04637 whole entry, looked up): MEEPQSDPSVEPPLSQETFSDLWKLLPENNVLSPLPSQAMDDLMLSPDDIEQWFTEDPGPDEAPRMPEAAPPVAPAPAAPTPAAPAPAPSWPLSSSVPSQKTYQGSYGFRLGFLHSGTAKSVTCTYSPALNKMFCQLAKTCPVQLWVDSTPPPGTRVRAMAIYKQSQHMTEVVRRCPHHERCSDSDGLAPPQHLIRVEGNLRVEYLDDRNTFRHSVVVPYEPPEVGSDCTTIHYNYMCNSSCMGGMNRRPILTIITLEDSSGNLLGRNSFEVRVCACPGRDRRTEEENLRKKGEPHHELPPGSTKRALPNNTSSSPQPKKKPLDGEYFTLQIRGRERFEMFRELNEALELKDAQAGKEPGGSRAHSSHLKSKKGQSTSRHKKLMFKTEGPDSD
In short: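 HepG2, transient MRTU transfection (cis promoter elements, endogenous TFs); 24 h dosing; RNA isolation, RT-PCR, 6-FAM primer extension, HpaI digest, CE fluorescence; bidirectional fit vs DMSO.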

[8] = BSK_3C_TissueFactor: BioMAP Diversity Plus: 3C Assay for Tissue Factor Biomarker Activity (AID 2282997); conditions: BioMAP 3C HUVEC, tissue factor biomarker readout; actives raise or lower the signal
In short: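 ELISA read-out of Tissue Factor levels on human umbilical vein endothelium collected 24 h after chemical dosing. Gain or loss of signal was fitted relative to DMSO.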

[9] = BSK_3C_uPAR: BioMAP Diversity Plus: 3C Assay for Urokinase-type plasminogen activator receptor (uPAR) Biomarker Activity (AID 2282998); conditions: BioMAP 3C HUVEC, uPAR biomarker ELISA; actives raise or lower the signal
In short: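 Primary human umbilical vein endothelial cells, 3C system; surface uPAR measured by ELISA 24 h after dosing. Cytotoxicity via SRB total protein in parallel cultures; bidirectional fit against DMSO.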

[10] = BSK_3C_VCAM1: BioMAP Diversity Plus: 3C Assay for Vascular cell adhesion molecule 1 (VCAM1) Biomarker Activity (AID 2282999); conditions: BioMAP 3C HUVEC, VCAM1 ELISA, cytokine-stimulated; actives raise or lower the signal
In short: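 Human umbilical vein endothelial cells were dosed with compound for 24 h, after which cell-surface VCAM-1 was quantified by ELISA. Bidirectional curve fitting used DMSO as negative control and activity baseline.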

[11] = BSK_4H_Eotaxin3: BioMAP Diversity Plus: 4H Assay for Eotaxin 3 Biomarker Activity (AID 2283000); conditions: primary human endothelial cells (HUVEC); actives raise or lower the signal
In short: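 Chemicals were added to human umbilical vein endothelium cultures, and Eotaxin-3 was quantified by ELISA at 24 h. Values were derived by bidirectional fitting with DMSO serving as negative control and activity baseline.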

[12] = target: human Peroxisome Proliferator-activated Receptor alpha (PPARa), PPARA (gene 5465) (UniProt Q07869); test: ATG_PPARa_TRANS: Attagene TRANS-FACTORIAL HepG2 Assay for human Peroxisome Proliferator-activated Receptor alpha (PPARa) (AID 2283001; active means hit-call score of the fitted dose curve at least 0.9, where 1 is the maximum;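 on AC50: potency for gain of reporter signal over DMSO so agonist or activator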)
Chain of human Peroxisome Proliferator-activated Receptor alpha (PPARa), PPARA (gene 5465) (Q07869 whole entry, looked up, the tested form may be a part): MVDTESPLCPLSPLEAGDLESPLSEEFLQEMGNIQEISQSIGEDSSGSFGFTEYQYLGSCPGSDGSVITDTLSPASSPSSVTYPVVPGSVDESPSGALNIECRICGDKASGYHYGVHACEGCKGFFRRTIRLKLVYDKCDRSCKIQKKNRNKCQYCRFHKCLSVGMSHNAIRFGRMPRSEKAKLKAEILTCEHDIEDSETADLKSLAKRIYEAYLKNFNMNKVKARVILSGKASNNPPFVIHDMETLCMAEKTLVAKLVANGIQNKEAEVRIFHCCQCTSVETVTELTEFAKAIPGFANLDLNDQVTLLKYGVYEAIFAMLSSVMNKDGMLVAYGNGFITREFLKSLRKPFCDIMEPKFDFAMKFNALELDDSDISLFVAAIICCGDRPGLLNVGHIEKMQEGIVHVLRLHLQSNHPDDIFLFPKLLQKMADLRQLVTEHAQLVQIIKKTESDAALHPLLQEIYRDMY
In short: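 HepG2 cells transiently transfected with multiplexed GAL4-UAS reporter units and chimeric NR-Gal4 constructs were dosed for 24 h. Reporter mRNA was measured by RT-PCR with fluorescent labelling and capillary electrophoresis; gain of signal fitted against DMSO.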

[13] = read-out: Intercellular Adhesion Molecule 1 (ICAM1), ICAM1 (gene 3383); test: BSK_3C_ICAM1: BioMAP Diversity Plus: 3C Assay for Intercellular Adhesion Molecule 1 (ICAM1) Biomarker Activity (AID 2283003); conditions: primary human endothelial cells (HUVEC); actives raise or lower the signal
In short: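 Human vascular endothelial primary cells, 3C conditions, 24 h treatment. ICAM-1 by ELISA.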

[14] = BSK_3C_Proliferation: Cell Proliferation Assessment in the BioMAP Diversity Plus: 3C Assay (AID 2283006); conditions: primary human endothelial cells (HUVEC);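 on AC50: potency may reflect either rise or fall in cell number versus DMSO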
In short: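 Proliferation of human vascular endothelial primary cells after 48 h dosing, quantified as SRB-stained protein at 560 nm relative to DMSO.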

[15] = target: Peroxisome proliferator-activated receptor gamma (Homo sapiens) (UniProt P37231); test: ATG_PPARg_TRANS: Attagene TRANS-FACTORIAL HepG2 Assay for human Peroxisome Proliferator-activated Receptor-gamma (PPARg) (AID 2283007; active means hit-call score of the fitted dose curve at least 0.9, where 1 is the maximum)
Chain of Peroxisome proliferator-activated receptor gamma (Homo sapiens) (P37231 whole entry, looked up): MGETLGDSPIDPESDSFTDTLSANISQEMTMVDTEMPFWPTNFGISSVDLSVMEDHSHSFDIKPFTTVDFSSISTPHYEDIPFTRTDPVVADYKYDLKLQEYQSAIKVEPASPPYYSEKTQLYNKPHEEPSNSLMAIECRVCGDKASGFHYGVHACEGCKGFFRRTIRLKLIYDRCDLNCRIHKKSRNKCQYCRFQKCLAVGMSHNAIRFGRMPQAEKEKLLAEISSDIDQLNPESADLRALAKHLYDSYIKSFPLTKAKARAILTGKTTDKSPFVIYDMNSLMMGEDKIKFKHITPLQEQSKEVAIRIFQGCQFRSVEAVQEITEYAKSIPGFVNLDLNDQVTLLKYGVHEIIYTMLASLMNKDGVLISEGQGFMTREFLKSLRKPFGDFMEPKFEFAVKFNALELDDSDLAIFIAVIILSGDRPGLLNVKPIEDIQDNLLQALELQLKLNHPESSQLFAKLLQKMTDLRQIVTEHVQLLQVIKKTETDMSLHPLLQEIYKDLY
In short: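 Human hepatoma HepG2, transient MRTU transfection, 24 h treatment. mRNA reporter signal by RT-PCR plus capillary electrophoresis, fluorescence detection; fitted for increase over DMSO negative control.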

[16] = target: Nuclear receptor subfamily 1 group I member 2 (Homo sapiens) (UniProt O75469); test: ATG_PXR_TRANS: Attagene TRANS-FACTORIAL HepG2 Assay for human Pregnane X Receptor (PXR) (AID 2283008; active means hit-call score of the fitted dose curve at least 0.9, where 1 is the maximum)
Chain of Nuclear receptor subfamily 1 group I member 2 (Homo sapiens) (O75469 whole entry, looked up, the tested form may be a part): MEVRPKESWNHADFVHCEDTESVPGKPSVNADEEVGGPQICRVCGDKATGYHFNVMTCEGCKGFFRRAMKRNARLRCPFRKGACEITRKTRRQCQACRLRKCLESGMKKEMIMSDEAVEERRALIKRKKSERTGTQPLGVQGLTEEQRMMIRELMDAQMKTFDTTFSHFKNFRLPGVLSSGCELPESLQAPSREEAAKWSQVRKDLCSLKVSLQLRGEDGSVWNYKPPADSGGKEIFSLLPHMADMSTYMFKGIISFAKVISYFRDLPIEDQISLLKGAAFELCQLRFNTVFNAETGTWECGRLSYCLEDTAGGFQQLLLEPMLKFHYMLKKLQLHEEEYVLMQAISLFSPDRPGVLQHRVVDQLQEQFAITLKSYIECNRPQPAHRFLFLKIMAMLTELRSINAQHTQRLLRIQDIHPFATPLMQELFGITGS
In short: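 Read-out is fluorescence of labelled reporter cDNA fragments separated by capillary electrophoresis after RT-PCR and HpaI digestion. Source: HepG2 cells carrying PXR-GAL4/UAS reporter constructs, treated 24 h; activity fitted upward relative to DMSO.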

[17] = target: human Retinoic Acid Receptor gamma (RARg), RARG (gene 5916) (UniProt P13631); test: ATG_RARg_TRANS: Attagene TRANS-FACTORIAL HepG2 Assay for human Retinoic Acid Receptor gamma (RARg) (AID 2283009; active means hit-call score of the fitted dose curve at least 0.9, where 1 is the maximum)
Chain of human Retinoic Acid Receptor gamma (RARg), RARG (gene 5916) (P13631 whole entry, looked up, the tested form may be a part): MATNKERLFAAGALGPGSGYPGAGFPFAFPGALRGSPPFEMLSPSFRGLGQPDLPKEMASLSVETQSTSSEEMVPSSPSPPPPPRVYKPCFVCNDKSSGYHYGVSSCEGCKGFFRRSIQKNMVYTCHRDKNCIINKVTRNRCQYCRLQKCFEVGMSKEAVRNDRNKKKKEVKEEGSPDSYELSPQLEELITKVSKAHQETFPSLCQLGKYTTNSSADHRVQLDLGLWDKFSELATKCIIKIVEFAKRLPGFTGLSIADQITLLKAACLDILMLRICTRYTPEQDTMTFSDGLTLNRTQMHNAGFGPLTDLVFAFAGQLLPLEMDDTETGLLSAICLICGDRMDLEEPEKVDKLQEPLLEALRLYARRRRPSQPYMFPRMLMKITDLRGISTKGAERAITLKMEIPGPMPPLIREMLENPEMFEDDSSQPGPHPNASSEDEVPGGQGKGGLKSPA
In short: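 HepG2, RARg-GAL4 TRANS system, 24 h exposure; reporter mRNA by RT-PCR + CE fluorescence; increase over DMSO.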

[18] = target: human Peroxisome Proliferator-activated Receptor delta (PPARd), PPARD (gene 5467) (UniProt Q03181); test: ATG_PPARd_TRANS: Attagene TRANS-FACTORIAL HepG2 Assay for human Peroxisome Proliferator-activated Receptor delta (PPARd) (AID 2283002; active means hit-call score of the fitted dose curve at least 0.9, where 1 is the maximum)
Chain of human Peroxisome Proliferator-activated Receptor delta (PPARd), PPARD (gene 5467) (Q03181 whole entry, looked up, the tested form may be a part): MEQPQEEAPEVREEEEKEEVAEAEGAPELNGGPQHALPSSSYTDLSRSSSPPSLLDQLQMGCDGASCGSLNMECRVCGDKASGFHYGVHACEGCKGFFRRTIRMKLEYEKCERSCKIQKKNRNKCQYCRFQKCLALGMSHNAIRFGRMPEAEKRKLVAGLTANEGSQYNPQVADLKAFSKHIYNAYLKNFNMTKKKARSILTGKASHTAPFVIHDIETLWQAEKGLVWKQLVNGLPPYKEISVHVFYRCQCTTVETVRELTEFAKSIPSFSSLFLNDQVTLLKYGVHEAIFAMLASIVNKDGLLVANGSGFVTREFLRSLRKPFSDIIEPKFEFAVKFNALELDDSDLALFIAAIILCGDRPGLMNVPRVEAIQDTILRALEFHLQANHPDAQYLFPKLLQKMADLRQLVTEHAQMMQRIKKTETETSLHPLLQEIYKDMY
In short: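 Multiplexed trans-activation format: HepG2 liver cells expressing exogenous NR-Gal4 chimeras and GAL4-UAS reporters were exposed for 24 h. Reporter mRNA was detected by RT-PCR with capillary electrophoresis fluorescence; activity fitted as gain of signal relative to DMSO.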

[19] = target: human Retinoic Acid Receptor beta (RARb), RARB (gene 5915) (UniProt P10826); test: ATG_RARb_TRANS: Attagene TRANS-FACTORIAL HepG2 Assay for human Retinoic Acid Receptor beta (AID 2283004; active means hit-call score of the fitted dose curve at least 0.9, where 1 is the maximum)
Chain of human Retinoic Acid Receptor beta (RARb), RARB (gene 5915) (P10826 whole entry, looked up): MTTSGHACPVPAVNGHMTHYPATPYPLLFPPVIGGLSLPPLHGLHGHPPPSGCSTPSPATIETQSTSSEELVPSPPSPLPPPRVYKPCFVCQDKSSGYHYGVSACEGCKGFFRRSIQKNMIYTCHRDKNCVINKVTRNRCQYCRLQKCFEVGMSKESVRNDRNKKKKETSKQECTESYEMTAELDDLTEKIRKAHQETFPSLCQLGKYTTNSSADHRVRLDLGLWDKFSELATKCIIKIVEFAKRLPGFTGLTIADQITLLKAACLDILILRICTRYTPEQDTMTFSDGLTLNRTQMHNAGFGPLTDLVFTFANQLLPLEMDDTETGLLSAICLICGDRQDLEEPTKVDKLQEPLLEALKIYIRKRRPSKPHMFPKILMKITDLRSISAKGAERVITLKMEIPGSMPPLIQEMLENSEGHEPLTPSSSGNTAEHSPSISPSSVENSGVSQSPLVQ
In short: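 Transient transfection of HepG2 with multiple reporter units → chemical dosing, 24 h → total RNA isolation → RT with oligo(dT) → reporter-specific PCR, 6-FAM primer extension, HpaI digest → capillary electrophoresis. Positive direction vs DMSO control.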

[20] = target: Retinoic acid receptor alpha (Homo sapiens) (UniProt P10276); test: ATG_RARa_TRANS: Attagene TRANS-FACTORIAL HepG2 Assay for human Retinoic Acid Receptor alpha (RARa) (AID 2283005; active means hit-call score of the fitted dose curve at least 0.9, where 1 is the maximum)
Chain of Retinoic acid receptor alpha (Homo sapiens) (P10276 whole entry, looked up, the tested form may be a part): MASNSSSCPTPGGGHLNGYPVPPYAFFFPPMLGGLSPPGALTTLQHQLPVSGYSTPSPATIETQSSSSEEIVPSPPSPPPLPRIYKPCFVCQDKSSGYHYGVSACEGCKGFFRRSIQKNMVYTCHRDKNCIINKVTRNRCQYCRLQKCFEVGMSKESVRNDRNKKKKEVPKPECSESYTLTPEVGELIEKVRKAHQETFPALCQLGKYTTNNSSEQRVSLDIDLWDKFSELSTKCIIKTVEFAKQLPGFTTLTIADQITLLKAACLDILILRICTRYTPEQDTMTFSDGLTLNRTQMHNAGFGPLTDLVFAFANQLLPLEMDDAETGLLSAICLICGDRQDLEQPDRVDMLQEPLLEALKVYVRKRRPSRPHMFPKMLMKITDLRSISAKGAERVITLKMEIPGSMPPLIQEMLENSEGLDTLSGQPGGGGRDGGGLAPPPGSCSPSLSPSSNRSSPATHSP
In short: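 HepG2 cells transiently transfected with multiple reporter units expressing chimeric RARα-GAL4 fusion, with GAL4-UAS-driven reporters. After 24 h compound exposure, reporter mRNA induction quantified by RT-PCR and capillary electrophoresis with fluorescent labeling; gain-of-signal fitted relative to DMSO control.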

Measured: AC50

CCCCOC(=O)CCCCCCCCC(=O)OCCCC
active: [7] 156 µM | [12] 37 µM
not listed: [18] | [19] | [20]
inactive: all other assays above

COc1cc(-c2nc(NC(=O)c3cc4cc(C)cc(C)c4n3CC(=O)O)sc2CCC2CCCCC2)c(OC)cc1Cl
inactive: [1] | [3] | [7] | [12] | [15] | [16]
active: [2] 27 µM | [4] 26.7 µM | [5] 3.45 µM | [6] 5.48 µM | [8] 2.98 µM | [9] 2.92 µM | [10] 4.86 µM | [11] 3.77 µM | [13] 5.54 µM | [14] 3.78 µM

CN[C@H]1CC[C@@H](c2ccc(Cl)c(Cl)c2)c2ccc(S(N)(=O)=O)cc21
active: [8] 33.4 µM | [9] 14.3 µM | [10] 30.4 µM | [11] 15.2 µM | [13] 30.9 µM | [14] 6.14 µM
not listed: [12] | [17] | [19] | [20]
inactive: all other assays above

CC(C)c1ccc(C(=O)N=C(N)N)cc1S(C)(=O)=O
not listed: [12] | [17] | [20]
inactive: all other assays above

CCCCCCCCCCCCCCCCCC(=O)O
active: [14] 3.97 µM
not listed: [16] | [18] | [19] | [20]
inactive: all other assays above

CC1(C)NC(=O)NC1=O
not listed: [12] | [15] | [17] | [19]
inactive: all other assays above

CCNc1cccc(C)c1
not listed: [19]
inactive: all other assays above

CNC(=O)[C@H]1O[C@@H](n2cnc3c(NCc4cc(Cl)ccc4OCc4cc(C)no4)ncnc32)[C@H](O)[C@@H]1N
not listed: [12] | [17] | [19] | [20]
inactive: all other assays above

NC(=O)Cn1c(=O)cc(CCN2CCN(c3nccc4sccc34)CC2)c2ccc(F)cc21
active: [5] 54.3 µM | [14] 0.148 µM
not listed: [12] | [17] | [19] | [20]
inactive: all other assays above

Cc1ccc(C(C)C)c(O)c1
active: [5] 100 µM | [8] 1.38 µM
not listed: [18] | [20]
inactive: all other assays above

CC(=O)Oc1ccccc1C(=O)O
active: [5] 68 µM | [6] 177 µM | [15] 61.7 µM
not listed: [18]
inactive: all other assays above

CC(C)(C)c1cc(O)c(C(C)(C)C)cc1O
active: [1] 162 µM | [2] 30.6 µM | [3] 114 µM | [5] 30.5 µM | [6] 33 µM | [8] 7.03 µM | [10] 9.79 µM | [11] 6.65 µM | [14] 8.74 µM | [15] 38.7 µM | [16] 2.99 µM
inactive: [4] | [7] | [9] | [12] | [18] | [13] | [19] | [20] | [17]

Cc1nc(-c2ccc3c(c2)CCN(CCC2CCC(NC(=O)/C=C/c4ccc(F)cc4)CC2)CC3)no1 (stereo not drawn)
active: [10] 12.8 µM | [11] 12.9 µM | [14] 4.71 µM
not listed: [16] | [17] | [18] | [19] | [20]
inactive: all other assays above

O=c1c(O)c(-c2ccc(O)c(O)c2)oc2cc(O)cc(O)c12
active: [5] 27 µM | [7] 65.6 µM | [8] 15.6 µM | [9] 13.7 µM | [10] 32 µM | [11] 24.4 µM | [14] 26.8 µM
not listed: [16] | [18] | [19] | [20]
inactive: all other assays above

CCc1c(C(=O)NN2CCCCC2)nn(-c2ccc(Cl)cc2Cl)c1-c1ccc(Br)cc1
active: [1] 7.79 µM | [5] 1.53 µM | [8] 11.7 µM | [9] 6.7 µM | [10] 11.1 µM | [11] 8.48 µM | [14] 6.79 µM | [15] 0.0976 µM
inactive: [2] | [3] | [4] | [6] | [7] | [18] | [13] | [16]

Reference: PubChem BioAssay (EPA / NIEHS)
